Vaccinia mCherry – qHTS for Stage-Specific Inhibitors of Vaccinia Orthopoxvirus: mCherry Reporter Primary qHTS; Potency, µM (doses to about 36.5 µM), hits mostly inhibitors; Vaccinia virus mCherry reporter infection, fluorescence; hit rate 0.63% among 310,000; calls by dose curve; tested in A549 cells; also: nearly all actives have a fitted effect of over 35% in size
Pf growth 96h – Primary qHTS for delayed death inhibitors of the malarial parasite plastid, 96 hour incubation | P. falciparum luciferase reporter growth, 96 h | Potency, µM (doses to about 28.7 µM), usual class: inhibitors | hit rate 6.9% among 320,000 | AID 504834, 2011
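Two-generation exposure (96 h) targets delayed-death phenotype. Reporter parasites carrying integrated firefly luciferase, in red cells at 2% hematocrit and 0.05% parasitemia final, kept at 37 C, 5% CO2; luminescence loss indicates inhibition.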
VACV Venus inh – qHTS for Stage-Specific Inhibitors of Vaccinia Orthopoxvirus: Venus Reporter Primary qHTS; Vaccinia virus Venus reporter expression, fluorescence; hit rate 0.46% among 330,000; Potency, µM (series often up to 36.5 µM), usual class: inhibitors; calls by dose curve; tested in A549 cells; also: nearly all actives have a fitted effect of over 30% in size
NS1 function inh – qHTS Assay for Inhibitors of Influenza NS1 Protein Function; Potency, µM (titrated, usually from 46.1 µM); hit rate 0.4% among 270,000; AID 2326, 2010; calls by dose curve; also: actives are rising curves; nearly all actives have a fitted effect of over 50% in size
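Compounds were scored for reversing the slow growth caused by influenza A NS1 in S. cerevisiae, measured by optical density at 600 nm. Assay medium contained 2% galactose at pH 6.0; NS1-free yeast of the same strain were the positive control.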
Pf growth 48h – Primary qHTS for delayed death inhibitors of the malarial parasite plastid, 48 hour incubation | hit rate 5.9% among 310,000 | P. falciparum luciferase growth in erythrocytes, 48 h | Potency, µM (titrated, usually from 28.7 µM), actives largely listed as inhibitors
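Here the parasites carry a stable luciferase gene and grow inside erythrocytes in Albumax-based RPMI medium with compound for one erythrocytic cycle. Activity is scored as loss of luminescent signal.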
HCV inhibitor – qHTS Assay for Inhibitors of Hepatitis C Virus (HCV); Huh7.5.1 HCVcc-Cre infection, luciferase reporter, 44 h; Potency, µM (highest dose often 41.8 µM), most hits filed as inhibitors; hit rate 3.4% among 340,000
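Infectious HCV cell culture screen: compound-treated cells (1,000/well, pre-plated 4 h) are infected with HCVcc-Cre at roughly 0.5 moi and grown 44 h. Infection is quantified by luciferase signal after 15 min substrate incubation at room temperature.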
Hits are given with their value; n = inactive; u = inconclusive; x = no result given; [ ] = remark or other dose. Most compounds without a hit are left out; they make up all but 11% or so of the library. Unless noted, calls follow the shape of the dose curve; as a rule, active = well fitted inhibition curve with a large enough effect; inconclusive = small, poorly fitted or top-dose-only effect, or another doubt; inactive = no such curve, though single readings can be large or run the other way.

SMILES | Vaccinia mCherry | Pf growth 96h | VACV Venus inh | NS1 function inh | Pf growth 48h | HCV inhibitor
Cc1cccc(-n2c3nc(=O)n(C)c(=O)c-3cc3c(Cl)cccc32)c1C | n | x | n | x | x | x
CCN(CC)CCn1c2c(c(SCC(=O)Nc3ccc(C(C)C)cc3)nc1=O)CCCC2 | n | u | n | x | u | 14µM
N#Cc1c(N)nc2c(c1-c1ccncc1)CCCCCC2 | x | x | x | n | x | n
O=C(NNC(=O)c1ccccc1-c1ccccc1C(=O)O)c1ccccc1 | n | n | n | n | n | n
CC(C)OC(=O)CSc1nnc2n1C(C)(C)Cc1ccccc1-2 | x | u | x | n | n | n
CC1OC(Oc2c(-c3cc(O)c(O)c(O)c3)oc3cc(O)cc(O)c3c2=O)C(O)C(O)C1O (configuration not stated) | n | n | n | n | 9.3µM | n
COC(=O)c1c(-c2ccc(OC)cc2)sc2ccc(N3CCOCC3)cc12 | u | x | n | x | x | 12.6µM
COc1ccc(C)cc1NC(=O)C(=O)c1cn(CC(=O)N2CCCC2)c2ccccc12 | n | 8.3µM | n | n | u | x
CN(C)CCNC(=O)c1sc2nc(-c3ccccc3)cc(C(F)(F)F)c2c1N | u | n | u | n | u | 10µM
CCC1Oc2ccccc2N(CC(=O)NCCc2ccc(OC)c(OC)c2)C1=O (configuration not stated) | n | 3.3µM | n | n | u | u
COc1ccc(S(=O)(=O)N2CCC(Cc3ccccc3)CC2)cc1C(N)=O | x | u | x | n | n | n
Cc1cccc(OCc2nnc(SCC(=O)c3cccs3)n2C)c1C | n | 8.3µM | n | n | n | x
CCCCN1C(=O)/C(=C2/Sc3ccccc3N2C)S/C1=N\c1ncn[nH]1 | x | n | x | n | 7.4µM | n
O=S(=O)(c1ccc(Cl)cc1)N1CCN(c2nc(-c3cccs3)nc3ccccc23)CC1 | n | 1.5µM | n | n | 3.7µM | n
CN(c1ccccc1)S(=O)(=O)c1cccc(C(=O)Nc2ncn[nH]2)c1 | x | n | x | n | n | n
S=C(NCc1ccccn1)Nc1ccc(Cl)cc1Cl | n | n | n | n | n | n
CC1Sc2ccc(S(=O)(=O)NCc3ccccc3)cc2NC1=O (configuration not stated) | n[7.34 µM] | 13.1µM | n[7.34 µM] | n | n | n
COCCCn1c(SCC(=O)NC2CCCCC2)nnc1-c1ccco1 | n | 2.3µM | n | n | n | n
CN(C)S(=O)(=O)c1cccc(NC(=O)CCSc2ccc(Cl)cc2)c1 | n | n | n | n | n | 10µM
CCOc1ccc(/C(O)=C2/C(=O)C(=O)N(CC3CCCO3)C2c2ccco2)cc1 (configuration not stated) | x | n | x | n | n | n
CCOC(=O)C1=C(C)Nc2nnnn2C1c1cccnc1 (configuration not stated) | n | u | n | n | n | n
[O-]/[N+](=C/c1ccco1)c1ccccc1 | x | u | x | n | n | n
Cc1cc(C)cc(-n2nnc(-c3nc(-c4ccc5c(c4)OCO5)no3)c2C)c1 | n[7.34 µM] | x | n[7.34 µM] | x | x | x
COc1c(-c2ccc(O)cc2)oc2cc(O)cc(O)c2c1=O | 20µM | n | u | n | u | u
CC1CCCC=CC2CC(OC(=O)CN(C)C)CC2C(O)C=CC(=O)O1 (configuration not stated) | u | x | u | x | x | 0.56µM
SMILES | Vaccinia mCherry | Pf growth 96h | VACV Venus inh | NS1 function inh | Pf growth 48h | HCV inhibitor
O=C1C(Cc2ccccc2)Nc2ncnc(N3CCc4ccccc4C3)c2N1Cc1ccc(Br)cc1 (configuration not stated) | x | 13µM | x | x | 10µM | n
OC(COC(c1ccc(Cl)cc1)c1ccc(Cl)cc1)CN1CCc2ccccc2C1 (configuration not stated) | n | 2.62µM | n | n | u | 12.6µM
C#CCSc1nsc(SCC#C)c1C#N | n | u | n | n | u | 11µM
O=C(NCc1ccc2c(c1)OCO2)C1CCN(S(=O)(=O)N2CCOCC2)CC1 | n | 3.7µM | n | n | n | n
N=c1c2c(-c3ccccc3)c(-c3ccccc3)n(Cc3ccco3)c2ncn1Cc1ccco1 | x | u | 11.2µM | n | 3.7µM | 15.8µM
COc1ccc(NC(=O)Nc2ccccc2C(N)=O)cc1OC | n | x | n | u | n | x
CCOC(=O)c1ccccc1NC(=O)CSc1nc(N)cc(N)n1 | n | 12µM | n | n | n | n
CCCCNC(=S)Nc1ccc(SC(F)F)cc1 | n | u | n | x | u | 11.2µM
CCCCCCNC(=O)n1cc(F)c(=O)[nH]c1=O | u | 2.13µM | n | x | 4.26µM | x
CCN1CCN(CCCOc2ccccc2-c2ccccc2)CC1 | x | n | x | n | u | u
O=[N+]([O-])c1cccc(/C=N/Nc2cc(N3CCOCC3)ncn2)c1 | x | u | x | n | x | n
Cc1cccc(NC(=O)c2ccccc2SCc2ccc(F)cc2)n1 | n | n | n | x | u | n
COc1ccc(-c2oc3cc(OC)c(O)c(OC)c3c(=O)c2OC)cc1O | u | 10µM | u | n | u | 8.9µM
COC(=O)c1ccc(NC(=O)Cc2ccc(F)cc2)cc1 | n | n[1.15 µM] | n | n | n[1.15 µM] | n
Oc1ccccc1CNCCCNCc1ccccc1O | x | n | x | n | 8.28µM | 2.82µM
CCC(=O)O[C@]1(C(=O)CCl)[C@@H](C)CC2C3C[C@H](F)C4=CC(=O)C=CC4(C)[C@@]3(F)C(O)CC21C (some centres not stated) | x | n | x | x | 1.9µM | x
C=C[C@@H]1c2c(F)cccc2N(S(=O)(=O)c2ccc(C)cc2)[C@H](c2ccc(OC(C)=O)cc2)C1(C#N)C#N | u | 2.6µM | u | x | 1.7µM | 22µM
O=C(Nc1ccc(C(F)(F)F)cc1)C1CCCN(S(=O)(=O)c2cccc3cccnc23)C1 (configuration not stated) | n | x | n | x | x | x
CC1=CC(O)C(O)C2(C)C1CC1OC(=O)CC3C(C)C(O)C(=O)C2C13CO (configuration not stated) | 8.91µM | x | 6.31µM | x | x | u
COc1ccc(C(=O)NCc2csc(C(C)C)n2)cc1OC1CCN(C(C)=O)CC1 | n | u | n | n | n | x
Cc1ccc(S(=O)(=O)N2CCCCC2)cc1C(=O)OCC(=O)N1c2ccccc2NC(=O)C1(C)C | n | x | n | x | x | 11µM
CCCN(CCC)C(=O)c1cc(S(=O)(=O)N2CCCCC2)c[nH]1 | n | u | n | n | n | 4.5µM
O=C(Nc1ccc2c(c1)OCCO2)c1cc2sccc2n1Cc1ccccc1 | n | u | n | n | u | 11µM
CC1Cc2nc(SCC(=O)Nc3nc4ccccc4s3)n(C)c(=O)c2S1 (configuration not stated) | u | u | u | n | u | u
Cc1n(Cc2ccccc2)c2ccccc2[n+]1Cc1ccccc1 | n | n | n | n | 1.3µM | n
CCOc1ccc(-c2nnc(SCC(=O)NC(C)CC)nc2-c2ccc(OCC)c(OC)c2)cc1OC (configuration not stated) | n | x | n | x | x | x

Compound activity as filed in PubChem.
